# Measurements from PubChem BioAssay AID1851 (National Center for Advancing Translational Sciences (NCATS), 2009).
# Values joined by “and” are separate entries in the source; they are usually repeats but may differ in a detail not shown here. Equal values may be shown once. About 5,800 (36%) of roughly 16,000 compounds were called active. Another 23% or so got no clear call; they are omitted. Some of the results follow. Unmarked numbers belong to inactive results. Calls come from the whole dose curve; as a rule, active = well fitted curve in the direction sought with a large enough effect; inconclusive = small, poorly fitted or top-dose-only effect, or effect the other way; inactive = no such curve, though single readings can be large or run the other way.
# Molecular target: Cytochrome P450 2C19 (Homo sapiens) (UniProt P33261)
# Experiment: Cytochrome panel assay with activity outcomes
# Details: recombinant CYP, pro-luciferin dealkylation, luminescence, p450-cyp2c19; series mostly up to 57.1 µM
# % is set by controls: 0 for no effect and ±100 for the full control effect.
# Cytochrome P450 2C19 (Homo sapiens), sequence (P33261 whole entry, looked up): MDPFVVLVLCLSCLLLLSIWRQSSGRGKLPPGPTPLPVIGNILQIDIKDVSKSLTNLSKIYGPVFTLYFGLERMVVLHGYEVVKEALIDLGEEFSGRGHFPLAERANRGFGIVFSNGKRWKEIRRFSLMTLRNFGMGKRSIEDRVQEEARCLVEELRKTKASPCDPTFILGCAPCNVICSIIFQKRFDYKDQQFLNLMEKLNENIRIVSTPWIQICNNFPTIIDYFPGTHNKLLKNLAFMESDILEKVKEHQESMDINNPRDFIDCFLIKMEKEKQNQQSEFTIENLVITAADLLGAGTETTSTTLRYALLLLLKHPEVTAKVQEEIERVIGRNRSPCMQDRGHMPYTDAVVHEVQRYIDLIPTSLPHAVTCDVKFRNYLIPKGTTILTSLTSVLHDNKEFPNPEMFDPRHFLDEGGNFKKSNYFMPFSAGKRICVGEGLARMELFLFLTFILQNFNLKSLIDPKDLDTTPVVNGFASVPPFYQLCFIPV
SMILES,AC50,"activity, negative = inhibition"
O=C(Cn1c(C(F)(F)F)nc2ccccc21)c1ccccc1,3.98 µM (active),–
Cc1ccc(/C=C/C(=O)N2CC(C)CC(C)C2)o1 (stereo not drawn),11.2 µM (active),–
COc1ccc(C(=O)/C=C2/c3ccccc3CC(C)(C)N2C)cc1,15.8 µM (active),–
O=[N+]([O-])c1cc(F)c(N2CCOCC2)cc1N1CCCCC1,3.98 µM (active),–
Cc1cc(C=C(C#N)C#N)c(C)n1-c1ccccc1,1 µM (active),–
CNC(=O)Oc1ccc2c(c1)[C@@]1(C)CCN(C)[C@@H]1N2C,inactive,–
CSc1nc2ccccc2cc1/C=C(\C#N)c1ccc(Cl)cc1Cl,22.4 µM (active),–
CN1CCN(c2nc(-c3cccc(C#N)c3)nc3ccccc23)CC1,inactive,–
CCN(CC(=O)O)CC(=O)O,–,7.01% [at 11.4 µM]
COC(=O)Cn1c(=O)c2c(nc(Br)n2Cc2ccccc2Cl)n(C)c1=O,0.891 µM (active),–
CC(C)C(=O)Nc1ccc(C(=O)NNC(=O)C(c2ccccc2)c2ccccc2)cc1,inactive,–
O=C1NC(O)=NC1(c1ccccc1)c1ccccc1,inactive,–
CN(Cc1ccccc1)C(=O)CC(c1ccccc1)c1cc(Cl)ccc1O (stereo not drawn),1.78 µM (active),–
O=C(NC(Cc1ccccc1)C(=O)O)/C(=C\c1ccco1)NC(=O)c1ccc(Br)cc1 (stereo not drawn),inactive,–
CO[C@H]1[C@H](O[C@H]2O[C@@H](C)[C@@H](O[C@@H]3C[C@](C)(O)[C@H](OC(=O)CC(C)C)[C@H](C)O3)[C@@H](N(C)C)[C@@H]2O)[C@@H](CC=O)C[C@@H](C)[C@@H](O)/C=C\C=C/C[C@@H](C)OC(=O)C[C@H]1OC(C)=O,–,25.9% [at 25.6 µM]
COc1cc(S(C)=O)ccc1-c1nc2ncccc2[nH]1 (stereo not drawn),inactive,–
CCN1C(=O)[C@H]2[C@@H]3[C@H](O)[C@H](O)CC(=O)[C@H]3CC[C@H]2C1=O,–,-13.9% [at 11.4 µM] and -20% [at 11.4 µM]
Cc1nc2cnc(N(C)C)nc2n(Cc2ccc(F)cc2)c1=O,1.58 µM (active),–
CC1CSc2nc3sc4c(c3c(=O)n21)CCCC4 (stereo not drawn),15.8 µM (active),–
O=C(O)C1=CCCNC1,inactive,–

SMILES,AC50,"activity, negative = inhibition"
CCN1C(=O)[C@H]2[C@H]3[C@H](O)[C@H](O)C/C(=N/OCC(C)C)[C@H]3CC[C@@H]2C1=O,–,28.2% [at 11.4 µM]
COc1cccc(C2C3=C(CC(C)(C)CC3=O)OC(N)=C2[N+](=O)[O-])c1 (stereo not drawn),8.91 µM (active),–
O=c1ccc(NS(=O)(=O)c2ccc(Cl)cc2)cn1Cc1ccc(Cl)c(Cl)c1,0.251 µM (active),–
CCCc1cc2c(cc1NC(=O)c1ccccc1Cl)OCO2,0.398 µM (active),–
N#CCCn1cc(/C=N/O)c(-c2ccc(Cl)cc2)n1,7.94 µM (active),–
Cc1ccc(C)c(-c2cc(C(=O)Nc3nccs3)c3ccccc3n2)c1,10 µM (active),–
Cc1ccc(C(OC(=O)c2ccco2)C(=O)NC2CCCCC2)cc1 (stereo not drawn),17.8 µM (active),–
O=C1Oc2ccccc2C2(O)C3CCCCCC3C12 (stereo not drawn),1.41 µM (active),–
COC(=O)c1ccc(N2CCN(CC(=O)c3ccc(-c4ccccc4)cc3)CC2)c([N+](=O)[O-])c1,5.01 µM (active),–
Cc1noc(C)c1-c1ccc2ncnc(NCc3ccccc3)c2c1,7.94 µM (active),–
CCOc1cccc(/C(O)=C2/C(=O)C(=O)N(Cc3ccco3)C2c2ccncc2)c1 (stereo not drawn),10 µM (active),–
CN1CCN(CC(O)c2ccccc2)CC1 (stereo not drawn),inactive,–
CC(=O)[C@H]1CC[C@H]2[C@@H]3C=CC4=CC(=O)CC[C@@]4(C)[C@H]3CC[C@]12C,1 µM (active),–
COc1ccc2c(Cl)c(-c3nnco3)sc2c1,7.94 µM (active),–
Cc1cc(C)cc(-n2c(C)cc(C=C(C#N)C#N)c2C)c1,5.62 µM (active),–
COc1cccc(NC(=O)CSc2nc3ccccc3cc2Cc2ccccc2)c1,0.251 µM (active),–
C=N[C@H](C(=O)N[C@@H]1C(=O)N2[C@@H]1SC(C)(C)[C@@H]2C(=O)O)c1ccccc1,inactive,–
CC[C@](N)(CCC(=O)O)C(=O)O,inactive,–
CCC(=O)N[C@@H]1CCc2cccc(OC)c2C1,inactive,–
CC1=C(C(=O)O)N2C(=O)C(NC(=O)c3ccn(C)n3)C2SC1 (stereo not drawn),25.1 µM (active),–

SMILES,AC50,"activity, negative = inhibition"
CC(C)NC(=O)N1CCC2(CC1)CCN(C(=O)c1cccc(F)c1)CC2,inactive,–
CCOC(=O)N1CCN(c2nc(-c3ccco3)cc(C(F)(F)F)n2)CC1,4.47 µM (active),–
CC(C)c1ccc(/C(C(=O)O)=C(\O)C(=O)O)cc1,–,-8.84% [at 11.4 µM]
Cc1ccc(NC(=S)/C(=C(\[O-])c2ccc(C)c([N+](=O)[O-])c2)[n+]2ccccc2)cc1C,7.94 µM (active),–
COc1ccccc1NC(=O)CC1COc2ccccc2O1 (stereo not drawn),7.08 µM (active),–
CN1CCN(c2ncc3nc(-c4ccccc4)c(=O)n(CCc4ccccc4)c3n2)CC1,inactive,–
CC(C)(C)NC(=S)Nc1ccc(Nc2ccccc2)cc1,4.47 µM (active),–
COc1ncc2nc(-c3cccs3)c(=O)n(Cc3ccc(F)cc3)c2n1,inactive,–
COc1ccc(C(=O)N2CCC3(CC2)CN(c2ccncc2)C3)cc1,inactive,–
CC(C)(C)C1CCc2c(C(=O)N/N=C/c3cccs3)csc2C1 (stereo not drawn),6.31 µM (active),–
O=C(O)/C=C\[C@H](O)c1ccc(Cl)cc1,inactive,–
CS[C@]12C(=O)C[C@]3(C)[C@@H](CC[C@@]3(O)C(=O)CO)[C@@H]1CCC1=CC(=O)CC[C@]12C,3.16 µM (active),–
C=C1C(=O)O[C@@H]2[C@H]3O[C@]3(C)CCC=C(C)CC[C@@H]12,inactive,–
COc1ccccc1C(c1nnnn1C(C)(C)C)N1CCN(Cc2ccncc2)CC1 (stereo not drawn),2.24 µM (active),–
CC(=O)OC[C@@H]1O[C@@H](O/N=C2/C[C@@H](O)[C@@H](O)[C@@H]3[C@@H]4C(=O)N(C5CCCCC5)C(=O)[C@H]4CC[C@@H]23)[C@H](OC(C)=O)[C@H](OC(C)=O)[C@@H]1OC(C)=O,–,2.25% [at 11.4 µM]
CN1CCN(C2=Nc3ccccc3Oc3ccc(Cl)cc32)CC1,inactive,–
N#Cc1cc(N)ccc1Sc1ccc(Cl)cc1,3.16 µM (active),–
COc1ncc2nc(-c3cc(F)cc(F)c3)c(=O)n(C3CC3)c2n1,inactive,–
